Measurements taken from the supplement of paper PMC12282887.
± gives the standard deviation of the averaged measurements.

Tests used:
Experiment in all cases: promoter activity interaction Z-score (Lux/OD deviation from empty-vector control); higher = stronger promoter induction by the compound
[1] = system: E. coli BW25113 acrABp lux reporter
Summary of the method: (§1)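 At 37°C, E. coli BW25113 reporter cultures in 40 µl LB Lennox in 384-well plates were read for OD600 and luminescence every 30 min for 12 h. Windows were 0–8 h for wild type and 1–9 h for deletion strains, and wells under 10% of the median growth value were removed. The score is the Z-transformed residual of growth-normalised luminescence against a control fit.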

[2] = system: E. coli BW25113 micFp lux reporter
Summary of the method: as §1

[3] = system: E. coli BW25113 ompFp lux reporter
Summary of the method: as §1

[4] = system: E. coli BW25113 robp lux reporter
Summary of the method: as §1

[5] = system: E. coli BW25113 soxSp lux reporter
Summary of the method: as §1

[6] = system: E. coli BW25113 tolCp lux reporter
Summary of the method: as §1

[7] = 28.4 µg/ml, genetic background: wild type
[8] = 28.4 µg/ml, genetic background: ΔmarA
[9] = 28.4 µg/ml, genetic background: Δrob
[10] = 28.4 µg/ml, genetic background: ΔsoxS
[11] = 56.8 µg/ml, genetic background: wild type
[12] = 56.8 µg/ml, genetic background: ΔmarA
[13] = 56.8 µg/ml, genetic background: Δrob
[14] = 56.8 µg/ml, genetic background: ΔsoxS
[15] = 113.7 µg/ml, genetic background: wild type
[16] = 113.7 µg/ml, genetic background: ΔmarA
[17] = 113.7 µg/ml, genetic background: Δrob
[18] = 113.7 µg/ml, genetic background: ΔsoxS
[19] = 227.3 µg/ml, genetic background: wild type
[20] = 227.3 µg/ml, genetic background: ΔmarA
[21] = 227.3 µg/ml, genetic background: Δrob
[22] = 227.3 µg/ml, genetic background: ΔsoxS

COc1ccc(CCN(C)CCCC(C#N)(c2ccc(OC)c(OC)c2)C(C)C)cc1OC (stereo unspecified) [Verapamil]
promoter activity interaction Z-score [1, 7]: -0.0103 ± 0.0068
promoter activity interaction Z-score [1, 8]: 0.651 ± 0.14
promoter activity interaction Z-score [1, 9]: -0.17 ± 0.16
promoter activity interaction Z-score [1, 10]: -0.0848 ± 0.7
promoter activity interaction Z-score [1, 11]: 0.383 ± 0.58
promoter activity interaction Z-score [1, 12]: 0.649 ± 0.29
promoter activity interaction Z-score [1, 13]: 0.236 ± 0.12
promoter activity interaction Z-score [1, 14]: -0.365 ± 0.9
promoter activity interaction Z-score [1, 15]: 0.623 ± 0.79
promoter activity interaction Z-score [1, 16]: 2.27 ± 1.4
promoter activity interaction Z-score [1, 17]: 0.0537 ± 0.02
promoter activity interaction Z-score [1, 18]: -0.0861 ± 0.73
promoter activity interaction Z-score [1, 19]: 0.502 ± 0.14
promoter activity interaction Z-score [1, 20]: 2.09 ± 0.52
promoter activity interaction Z-score [1, 21]: 0.279 ± 0.19
promoter activity interaction Z-score [1, 22]: 0.136 ± 0.55
promoter activity interaction Z-score [2, 7]: 0.174 ± 0.55
promoter activity interaction Z-score [2, 8]: 0.00711 ± 0.17
promoter activity interaction Z-score [2, 9]: 0.232 ± 0.1
promoter activity interaction Z-score [2, 10]: -0.114 ± 0.26
promoter activity interaction Z-score [2, 11]: 0.0628 ± 0.15
promoter activity interaction Z-score [2, 12]: 0.0935 ± 0.19
promoter activity interaction Z-score [2, 13]: 0.195 ± 0.062
promoter activity interaction Z-score [2, 14]: -0.187 ± 0.36
promoter activity interaction Z-score [2, 15]: 0.65 ± 0.19
promoter activity interaction Z-score [2, 16]: 0.105 ± 0.032
promoter activity interaction Z-score [2, 17]: 0.115 ± 0.16
promoter activity interaction Z-score [2, 18]: -0.238 ± 0.43
promoter activity interaction Z-score [2, 19]: 0.41 ± 0.066
promoter activity interaction Z-score [2, 20]: -0.0581 ± 0.06
promoter activity interaction Z-score [2, 21]: -0.1466 ± 0.00035
promoter activity interaction Z-score [2, 22]: -0.0743 ± 0.052
promoter activity interaction Z-score [3, 7]: -0.365 ± 0.11
promoter activity interaction Z-score [3, 8]: -1.14 ± 0.89
promoter activity interaction Z-score [3, 9]: -0.51 ± 0.49
promoter activity interaction Z-score [3, 10]: -0.279 ± 0.15
promoter activity interaction Z-score [3, 11]: -0.296 ± 0.077
promoter activity interaction Z-score [3, 12]: -0.384 ± 0.03
promoter activity interaction Z-score [3, 13]: -0.384 ± 0.42
promoter activity interaction Z-score [3, 14]: -0.491 ± 0.42
promoter activity interaction Z-score [3, 15]: 0.443 ± 0.46
promoter activity interaction Z-score [3, 16]: 0.589 ± 0.067
promoter activity interaction Z-score [3, 17]: 0.355 ± 1.1
promoter activity interaction Z-score [3, 18]: -0.599 ± 0.19
promoter activity interaction Z-score [3, 19]: 1.21 ± 0.48
promoter activity interaction Z-score [3, 20]: 1.56 ± 0.13
promoter activity interaction Z-score [3, 21]: 1.4 ± 0.93
promoter activity interaction Z-score [3, 22]: 1.09 ± 0.35
promoter activity interaction Z-score [4, 7]: 0.158 ± 0.075
promoter activity interaction Z-score [4, 8]: 0.0269 ± 0.54
promoter activity interaction Z-score [4, 9]: 0.215 ± 1.7
promoter activity interaction Z-score [4, 10]: 0.00204 ± 1.1
promoter activity interaction Z-score [4, 11]: 1.19 ± 0.91
promoter activity interaction Z-score [4, 12]: -0.42 ± 0.62
promoter activity interaction Z-score [4, 13]: -0.201 ± 0.23
promoter activity interaction Z-score [4, 14]: 0.308 ± 0.86
promoter activity interaction Z-score [4, 15]: 1.4 ± 0.44
promoter activity interaction Z-score [4, 16]: 1.73 ± 0.022
promoter activity interaction Z-score [4, 17]: 0.608 ± 0.43
promoter activity interaction Z-score [4, 18]: -0.00665 ± 0.6
promoter activity interaction Z-score [4, 19]: 1.1 ± 0.18
promoter activity interaction Z-score [4, 20]: 2.29 ± 0.91
promoter activity interaction Z-score [4, 21]: 0.783 ± 1.4
promoter activity interaction Z-score [4, 22]: 1.05 ± 0.94
promoter activity interaction Z-score [5, 7]: -0.18 ± 0.32
promoter activity interaction Z-score [5, 8]: -0.165 ± 0.065
promoter activity interaction Z-score [5, 9]: 0.0441 ± 0.32
promoter activity interaction Z-score [5, 10]: -0.273 ± 0.25
promoter activity interaction Z-score [5, 11]: -0.187 ± 0.26
promoter activity interaction Z-score [5, 12]: -0.0917 ± 0.18
promoter activity interaction Z-score [5, 13]: -0.138 ± 0.19
promoter activity interaction Z-score [5, 14]: -0.142 ± 0.42
promoter activity interaction Z-score [5, 15]: 0.17 ± 0.18
promoter activity interaction Z-score [5, 16]: -0.0904 ± 0.16
promoter activity interaction Z-score [5, 17]: -0.00688 ± 0.12
promoter activity interaction Z-score [5, 18]: -0.0619 ± 0.28
promoter activity interaction Z-score [5, 19]: -0.0451 ± 0.043
promoter activity interaction Z-score [5, 20]: -0.359 ± 0.078
promoter activity interaction Z-score [5, 21]: -0.361 ± 0.061
promoter activity interaction Z-score [5, 22]: -0.0524 ± 0.36
promoter activity interaction Z-score [6, 7]: 0.46 ± 1.1
promoter activity interaction Z-score [6, 8]: -0.252 ± 0.52
promoter activity interaction Z-score [6, 9]: 1.67 ± 0.9
promoter activity interaction Z-score [6, 10]: 0.403 ± 0.82
promoter activity interaction Z-score [6, 11]: 0.842 ± 0.79
promoter activity interaction Z-score [6, 12]: 0.112 ± 0.0026
promoter activity interaction Z-score [6, 13]: 1.38 ± 0.88
promoter activity interaction Z-score [6, 14]: 0.773 ± 0.7
promoter activity interaction Z-score [6, 15]: 1.44 ± 0.11
promoter activity interaction Z-score [6, 16]: 0.195 ± 0.35
promoter activity interaction Z-score [6, 17]: 0.654 ± 0.3
promoter activity interaction Z-score [6, 18]: 0.501 ± 1.5
promoter activity interaction Z-score [6, 19]: 0.0187 ± 0.66
promoter activity interaction Z-score [6, 20]: -0.769 ± 0.041
promoter activity interaction Z-score [6, 21]: -0.237 ± 0.19
promoter activity interaction Z-score [6, 22]: -0.139 ± 0.8
